Source: PubChem
This is a sample that favours compounds with a hit; in the whole collection about 14% have one here.
Pf growth 96h: Primary qHTS for delayed death inhibitors of the malarial parasite plastid, 96 hour incubation; hit rate 6.9% among 320,000; Potency, µM (top dose mostly 28.7 µM), without a hit: at the top dose activity change, negative = inhibition, actives largely listed as inhibitors; AID 504834, 2011; P. falciparum luciferase reporter growth, 96 h; further: potency means the concentration at half of the fitted maximal effect
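Erythrocytes infected with luciferase-expressing P. falciparum were dispensed at 2% hematocrit and 0.05% parasitemia (final), then incubated with compounds 96 hours at 37 C in 5% CO2. Luminescence after detection reagent addition reported growth.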
HCMV antiviral: qHTS Assay for inhibitors of the human cytomegalovirus (HCMV); AID 1259415, 2018; hit rate 4.5% among 410,000; HFF cells, HCMV-luciferase reporter, 72 h; active compounds read low; activity change, negative = inhibition, % at 57.5 µM; in the data active means activity change below about -60%; inconclusive means no clear call, values can overlap the other calls; inactive means above about -39%
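Inhibition of viral replication was scored as loss of reporter luminescence in HFFs infected with HCMV-luciferase (MOI 1 PFU/cell) for 72 h; compounds tested at 2 doses, normalized to buffer and Salinomycin controls.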
Pf growth 48h: Primary qHTS for delayed death inhibitors of the malarial parasite plastid, 48 hour incubation | P. falciparum luciferase growth in erythrocytes, 48 h | Potency, µM (titrated, usually from 28.7 µM), inactives show at the highest dose activity change, negative = inhibition, usual class: inhibitors | hit rate 5.9% among 310,000 | AID 504832, 2011; further: potency means the concentration at half of the fitted maximal effect
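Read-out is firefly luciferase luminescence from an integrated reporter in P. falciparum, so falling signal marks reduced parasite growth. Infected erythrocytes were at 2% hematocrit and 0.1% parasitemia (final) in Albumax-supplemented RPMI 1640.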
MARV entry inh: qHTS for inhibitors of binding or entry into cells for Marburg Virus; hit rate 1.8% among 300,000; Marburg virus pseudotyped entry inhibition, cell reporter; Potency, µM (doses to about 37.8 µM), for the others: at the highest dose activity change, negative = inhibition, most hits filed as inhibitors; AID 540276, 2011; calls by dose curve; tested in HEK293 cells; further: potency means the concentration at half of the fitted maximal effect
HCV inh: qHTS Assay for Inhibitors of Hepatitis C Virus (HCV) | hit rate 3.4% among 340,000 | Potency, µM (doses to about 41.8 µM), without a hit: at the top dose activity change, negative = inhibition, usual class: inhibitors | AID 651820, 2012 | Huh7.5.1 HCVcc-Cre infection, luciferase reporter, 44 h; further: potency means the concentration at half of the fitted maximal effect
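Whole-lifecycle infectious HCVcc-Cre system; cells 1,000/well, compound then virus (~0.5 moi) added 4 h after plating, 44 h culture. Luciferase read 15 sec following 15 min substrate incubation, room temp.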
LASV entry inh: qHTS for Inhibitors of binding or entry into cells for Lassa Virus | hit rate 1.2% among 300,000 | Lassa virus pseudotype entry inhibition, cell reporter | Potency, µM (top dose mostly 37.9 µM), for the others: top-dose activity change, negative = inhibition, hits mostly inhibitors; calls by dose curve; tested in HEK293 cells; further: potency means the concentration at half of the fitted maximal effect; nearly all actives have a fitted effect of over 50% in size
Starred values were filed as active, the others as inactive; [ ] = remark or other dose. Unless noted, the call rests on the fitted dose curve; in most records, active means well fitted inhibition curve with a large enough effect; inconclusive means small, poorly fitted or top-dose-only effect, or another doubt; inactive means no such curve, though single readings can be large or run the other way. On the % scale 0 is the no-effect control and ±100 the full control effect.

CN(Cc1ccc(Cl)cc1Cl)C(=O)C1CSC2(C)CCC(=O)N12 (configuration not stated) was read as HCMV antiviral -35.9.
For Cn1nc(C(=O)Nc2cccc(C(F)(F)F)c2)c2c1-c1ccccc1S(=O)(=O)C2 the results were HCMV antiviral 7.7 and LASV entry inh 2.0%[46.1 µM].
Screening COc1cc(/C=N/OCC(=O)Nc2ccc(OC(F)F)cc2)ccc1OCc1ccccc1 returned Pf growth 96h 18.5%, HCMV antiviral 12.4, Pf growth 48h 25.1%, MARV entry inh 7.08µM*, HCV inh inconclusive and LASV entry inh inconclusive.
`CCCCOC(=O)c1ccc(NC(=S)NC(=O)c2c(Br)c(C)nn2C)cc1` gave Pf growth 96h inconclusive, HCMV antiviral -64.2*, Pf growth 48h -23.2%, MARV entry inh inconclusive, HCV inh inconclusive and LASV entry inh 4.0%.
For CC1CCCCN1S(=O)(=O)c1ccc(S(=O)(=O)N(Cc2ccccc2)Cc2ccco2)cc1 (configuration not stated) the results were Pf growth 96h 10.4µM*, HCMV antiviral -19.8, Pf growth 48h 10.4µM*, MARV entry inh inconclusive, HCV inh 1.4% and LASV entry inh inconclusive.
COc1ccc(OC)c(/C=C/C(=O)N2CCCc3ccccc32)c1 was read as Pf growth 96h inconclusive, HCMV antiviral -30.7, Pf growth 48h -6.9%, MARV entry inh inconclusive, HCV inh 10µM* and LASV entry inh inconclusive.
O=C(Cn1c(=O)oc2cc(S(=O)(=O)N3CCCC3)ccc21)Nc1ccc(F)cc1F was read as HCMV antiviral -8.7, MARV entry inh -6.2%[46.1 µM] and LASV entry inh -8.3%[46.1 µM].
Screening O=C(NCc1ccco1)C1CCCN(S(=O)(=O)c2ccc(-n3cnnn3)cc2)C1 (configuration not stated) returned Pf growth 96h inconclusive, HCMV antiviral -1.0, Pf growth 48h -15.9%, MARV entry inh -23.2%, HCV inh 17.3% and LASV entry inh 0.0%.
CCN(C(=O)CSc1nnc(-c2cc(OC)c(OC)c(OC)c2)o1)c1ccccc1 was read as HCMV antiviral -18.6, MARV entry inh -3.8%[46.1 µM] and LASV entry inh 12.5%[46.1 µM].
